In PubChem BioAssay (NCI) one finds growth data, which are given here for 13 compounds.

Among the test systems are SK-MEL-2 melanoma; EKVX NSCLC; SN12C renal; UO-31 renal; TK-10 renal; ACHN renal; CAKI-1 renal; A498 renal; MOLT-4 leukemia; CCRF-CEM leukemia.
What all share (assay): NCI-60 one-dose screen, 48 h (100 = growth as untreated, 0 = no growth, -100 = all killed)
What all share (settings): 10 µM unless noted

Compounds without any hit were thinned out: in the full panel of roughly 83,000, 20% have a hit.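 Treatment: one concentration, 48 hours, 96-well format. Scoring: percent growth, with anything below 10 considered active.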 Unmarked numbers belong to inactive results. Calls of active or inactive are those of the source.

Take `COC(=O)CCCCCn1c2ccccc2c2c3c(c4c5ccccc5[nH]c4c21)C(=O)N(O)C3=O`: the growth with SK-MEL-2 melanoma was 77.3%; in the assay with EKVX NSCLC it was 75.3%; with SN12C renal, 37.8%; in the assay with UO-31 renal, 11.8%; in the assay with TK-10 renal, 74.4%; with ACHN renal, -18.5% (active). Also, the results for the growth in the assay on CAKI-1 renal, in the assay with A498 renal and in the assay with MOLT-4 leukemia were -16.8% (active), 62% and -15.6% (active), respectively.

For `COc1cccc(-c2nn(-c3ccccc3)cc2-c2ccnc(NCCNS(=O)(=O)c3ccccc3)c2)c1`, the growth in the assay with SK-MEL-2 melanoma is 21%; with EKVX NSCLC, 47.2%; in the assay on SN12C renal, 36.1%; in the assay on UO-31 renal, 14.5%; in the assay on TK-10 renal, 43.8%; in the assay with ACHN renal it was 28.9%. Besides, the figures for the growth with CAKI-1 renal, in the assay with A498 renal and in the assay on MOLT-4 leukemia were 43.7%, 47.7% and 12.8%, respectively.

Regarding `C=C(C)[C@@H]1CC[C@]2(C(=O)N3CCN(CC)CC3)CC[C@]3(C)[C@H](CC[C@@H]4[C@@](C)(CCC(=O)N5CCN(CC)CC5)[C@H](C(=C)C)CC[C@]43C)[C@@H]12`, the growth is 90.2% in the assay with SK-MEL-2 melanoma; 52.5% in the assay with EKVX NSCLC; 66.9% in the assay with SN12C renal; 28.2% in the assay with UO-31 renal; 49.6% in the assay on TK-10 renal; -49.8% (active) in the assay on ACHN renal. The growth was -15.3% (active) in the assay with CAKI-1 renal, 92.6% with A498 renal, 49.4% in the assay on CCRF-CEM leukemia and 34% with MOLT-4 leukemia.

Consider `Cn1cc(-c2nc(-c3cn(C)c4ncccc34)cs2)c2ccccc21`, for which the growth in the assay on SK-MEL-2 melanoma is 28.6%; in the assay with EKVX NSCLC, 62.6%; in the assay on SN12C renal it was 52.8%; in the assay on UO-31 renal, 62.4%; in the assay with TK-10 renal it was 50.5%; with ACHN renal it was 49.6%. In addition, the growth in the assay with CAKI-1 renal is 28.3%; with A498 renal, 45.4%; in the assay with MOLT-4 leukemia, 31.7%.

On to `CNC(=O)c1cc(Oc2ccc3nc(NC(=O)Nc4ccc(Cl)cc4)sc3c2)ccn1`, for which the growth in the assay on SK-MEL-2 melanoma was 81.1%; in the assay with EKVX NSCLC it was 53.8%; in the assay with SN12C renal, 62.3%; in the assay with UO-31 renal it was 62.5%; in the assay on TK-10 renal it was 62.3%; in the assay on ACHN renal it was 64.9%. Besides, the results for the growth with CAKI-1 renal, with CCRF-CEM leukemia and with MOLT-4 leukemia were 94.7%, 83.2% and 85.4%, respectively.

For `CC(=O)OCCCCCCn1c2ccccc2c2c3c(c4c5ccccc5n(C)c4c21)C(=O)N(O)C3=O`, the growth in the assay with SK-MEL-2 melanoma was 84.6%; in the assay on EKVX NSCLC, 98.6%; in the assay with SN12C renal, 70%; in the assay with UO-31 renal, 50%; in the assay on TK-10 renal it was 80.6%; in the assay with ACHN renal, 74.9%. The growth in the assay with CAKI-1 renal was 4.21% (active); in the assay on A498 renal, 52.9%; in the assay with CCRF-CEM leukemia, 34.3%; in the assay with MOLT-4 leukemia it was 10.9%.

Take `C=C(C)[C@@H]1CC[C@]2(/C=N/Nc3ccncc3)CC[C@]3(C)[C@H](CC[C@@H]4[C@@]5(C)CCCNC(C)(C)[C@@H]5CC[C@]43C)[C@@H]12`: the growth in the assay with SK-MEL-2 melanoma is 110%; in the assay with EKVX NSCLC it was 99.5%; in the assay on SN12C renal, 85.2%; in the assay on UO-31 renal it was 85%; with TK-10 renal, 120%; with ACHN renal it was 100%. Also, the growth in the assay with CAKI-1 renal was 74.7%; in the assay with A498 renal, 83.8%; with MOLT-4 leukemia it was 58%.

Turning to `O=C1CCN2C(=O)Nc3ccccc3C2C1` (stereo not given), the growth with SK-MEL-2 melanoma was 110%; in the assay with EKVX NSCLC, 99.8%; in the assay on SN12C renal, 94.2%; with UO-31 renal, 94.1%; in the assay with TK-10 renal it was 104%; in the assay on ACHN renal, 106%. For the same compound, the growth with CAKI-1 renal was 89.6%; in the assay on A498 renal it was 120%; with MOLT-4 leukemia, 97.8%.

`COc1ccc2c3c(c4ccccc4cc13)C(=O)N(CCN(C)CCN)C2=O`: the growth in the assay on SK-MEL-2 melanoma is 22.3%; with EKVX NSCLC, -48% (active); in the assay on SN12C renal, -63.3% (active); in the assay on UO-31 renal it was -83.7% (active); with TK-10 renal, -73.8% (active); in the assay with ACHN renal, -71.6% (active). Further, the growth with CAKI-1 renal was 3.18% (active); in the assay with A498 renal, -48.8% (active); in the assay on CCRF-CEM leukemia, -65.1% (active); in the assay with MOLT-4 leukemia it was -32.5% (active).

Consider `COc1cccc(-c2nn(-c3ccccc3)cc2-c2ccnc(NCCCO)c2)c1`, for which the growth in the assay on SK-MEL-2 melanoma was -0.25% (active); in the assay on EKVX NSCLC, 67.6%; in the assay on SN12C renal it was 34.3%; in the assay with UO-31 renal it was 48.9%; with TK-10 renal, 63.1%; in the assay with ACHN renal, 55.6%. The growth in the assay with CAKI-1 renal was 43%; in the assay on A498 renal, 15.1%; with MOLT-4 leukemia it was 25.1%.

Take `O=C1/C(=C\c2ccc(Br)o2)SC(=S)N1CCc1ccc(O)cc1`: the growth was 103% in the assay with SK-MEL-2 melanoma; 81.4% with EKVX NSCLC; 86.9% in the assay with SN12C renal; -48.4% (active) with UO-31 renal; 92.8% in the assay with TK-10 renal; 49.8% with ACHN renal. The growth in the assay with CAKI-1 renal is 27.8%; in the assay with A498 renal, 108%; in the assay on MOLT-4 leukemia, 64.3%.

As to `CCCCCCCN(CCCCCCC)C(=N)c1ccnc2ccccc12`, the growth is -46.5% (active) in the assay with SK-MEL-2 melanoma; -15.6% (active) with EKVX NSCLC; -42% (active) with SN12C renal; -62.5% (active) with UO-31 renal; 14.9% in the assay with TK-10 renal; -81.9% (active) with ACHN renal. Besides, the growth in the assay with CAKI-1 renal was 3.85% (active); with A498 renal it was -17.2% (active); in the assay with MOLT-4 leukemia, -16.5% (active).

As for `C=COCCCCCCCCCCCCCCCCCC`, the growth is 111% in the assay on SK-MEL-2 melanoma; 118% in the assay on EKVX NSCLC; 88.4% in the assay on SN12C renal; 124% with UO-31 renal; 101% in the assay on TK-10 renal; 108% in the assay with ACHN renal. The growth in the assay with CAKI-1 renal was 99.7%; in the assay on CCRF-CEM leukemia, 91.5%; with MOLT-4 leukemia it was 96.3%.
